Measurements reported in PubChem BioAssay (NCI).
This is part of a sample that, as a whole, favours compounds with a hit. Of some 83,000 tested, about 20% had one in any assay.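 The endpoint reported here, percent growth, reads 100 for growth as untreated, 0 for no net growth and -100 for all cells dead.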 Activity calls are given as the source filed them. Rule for the calls: active = growth percent below 10; inactive = the rest.

Legend:
Assay in all cases: NCI-60 one-dose screen, 48 h (100 = growth as untreated, 0 = no growth, -100 = all killed)
Settings in all cases: 10 µM unless noted
[1] = tested on: T-47D breast
[2] = tested on: BT-549 breast
[3] = tested on: MDA-MB-435 melanoma
[4] = tested on: SW-620 colon
[5] = tested on: MCF7 breast
[6] = tested on: HCT-116 colon
[7] = tested on: HCC-2998 colon
[8] = tested on: KM12 colon

Measured: growth

S=C(c1ccc2c(c1)OCO2)N1CCN(c2ccccc2Cl)CC1
inactive: [1] 94% | [2] 81.6% | [3] 99.9% | [4] 102% | [5] 103% | [6] 92.3% | [7] 113% | [8] 103%

COC(=O)[C@]12CC[C@@H](C)[C@H](C)[C@@H]1C1=CC[C@@H]3[C@@]4(C)C(C=O)=C[C@@](C)(COC(=O)c5ccco5)[C@@H]4C(=O)C[C@@]3(C)[C@]1(C)CC2
active: [1] 0.38% | [3] -10.1%
inactive: [2] 12.9% | [4] 31.4% | [5] 20.4% | [6] 12.6% | [7] 38.9% | [8] 23.1%

COC(=O)[C@]12CC[C@@H](C)[C@H](C)[C@@H]1C1=CC[C@@H]3[C@@]4(C)C(C=O)=C[C@@](C)(COC(C)=O)C4=CC[C@@]3(C)[C@]1(C)CC2
active: [1] -5.34% | [2] -16% | [3] -0.255% | [4] -43.8% | [5] 5.08% | [6] -67.5% | [7] -14.6% | [8] 2.7%

O=C(Nc1ccccc1-c1nc2ccccc2c(=O)[nH]1)c1cc2ccccc2[nH]1
inactive: [1] 70.1% | [2] 85.3% | [3] 106% | [4] 94.2% | [5] 68% | [6] 83.5% | [7] 104% | [8] 88.2%

COc1ccc2c(c1)CCCN2c1c2ccccc2nc2ccccc12
inactive: [1] 51.1% | [4] 24.7% | [5] 20.8%
active: [2] 7.21% | [3] -17.9% | [6] 6.8% | [7] -9.75% | [8] 5.15%

Cc1ccc(/C=C2\C(=O)N(C)c3ccc(S(=O)(=O)Nc4ccc(C(C)(C)C)cc4)cc32)s1
inactive: [1] 55% | [2] 87.4% | [3] 69.1% | [4] 50.4% | [5] 54.6% | [6] 37.2% | [7] 85% | [8] 59.9%

Fc1cnc(NC2CC2)nc1-c1cnc2ccc(N3CCOCC3)cn12
active: [1] 7.29% | [2] -5.41% | [3] 0.301% | [4] 5.59% | [5] 2.32% | [6] 3.97% | [7] 1.18% | [8] -2.57%

Cc1ccc(Cl)c(NS(=O)(=O)c2ccc(-c3cnc(C4CC4)o3)cc2)c1
active: [3] -59.6%
inactive: [1] 45% | [2] 34.5% | [4] 18.6% | [5] 12.4% | [6] 13.8% | [7] 26.8% | [8] 16.5%

O=C(Cc1ccc(F)c(F)c1)Nc1cc(C2(C(F)(F)F)CC2)nn1Cc1ccccc1
inactive: [2] 14.9% | [4] 11.5% | [7] 17.2%
active: [1] -8.37% | [3] 0.174% | [5] -7.28% | [6] 6.07% | [8] 1.89%

CC(C)=C[C@@H]1c2c(c3ccccc3n(C)c2=O)O[C@H]2c3c(c4ccccc4n(C)c3=O)OC(C)(C)[C@@H]12
inactive: [1] 57.7% | [2] 54.7% | [3] 83.9% | [4] 89.9% | [5] 69.8% | [6] 81.6% | [7] 82.7% | [8] 89.1%

CC1=C(SCCC(=O)OC(C[Se]C2=C(C)C(=O)c3ccccc3C2=O)C(=O)NCCCCCC(=O)OCc2ccccc2)C(=O)c2ccccc2C1=O (configuration not stated)
active: [6] 4.77%
inactive: [1] 49.9% | [2] 67.3% | [3] 25.1% | [4] 45.7% | [5] 28.2% | [7] 32% | [8] 19.8%

COc1ccc(-c2cc(-c3ccc(Nc4nc(Nc5ccc(Cl)cc5)nc(Nc5ccc(Cl)cc5)n4)cc3)nc(N)c2C#N)cc1
inactive: [5] 32.4% | [6] 20.2% | [8] 27.7%
active: [1] 3.86% | [2] -55.3% | [3] -1.59% | [4] -3.93% | [7] -8.77%

COc1ccc(/C=C/c2c(C(=O)/C=C/c3ccc(F)cc3)c(C)nc3ccccc23)cc1
active: [6] 3.18%
inactive: [1] 30.6% | [2] 67.5% | [3] 41% | [4] 15.7% | [5] 17% | [7] 34.6% | [8] 58.3%

C=C(C)[C@@H]1CC[C@]2(C)[C@H](CC=C3[C@@H]4CC(C)(C)CC[C@]4(C(N)=O)CC[C@]32C)[C@@]1(C)CCC#N
active: [5] 6.71% | [6] 9.92%
inactive: [1] 10.4% | [2] 17.7% | [3] 17.7% | [4] 22.1% | [7] 44.7% | [8] 20.7%
